Each sequence was assayed on VDR:RXRa (NR concentration 270 nM, RXRa partner concentration 90 nM) (assay: PBM binding z-score (relative to random genomic background probes); higher = stronger binding; sequences stand for … in GC…GCGATTGACAGCGTAGAATGAAGG).
Protocol: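 Protein-binding microarray (Agilent 4x180K custom design, double-stranded 60-nt probes: 5' GC cap, 34-nt variable region, 24-nt constant primer region; full probe sequence given). Purified or IVT nuclear receptor:RXRα heterodimers (3:1 NR:RXRα, mostly 270:90 nM) or homodimers were incubated for 1 h in PBS with 2% milk and no ligand, then detected with Alexa488 antibodies. Fluorescence from o1-orientation probes (~5 replicates averaged) was converted to z-scores against 500 random hg19 background probes. Variable regions are seed direct-repeat (DR0–DR5) sites, all their single-nucleotide variants and half-site ablations.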

| Sequence | PBM binding z-score |
| --- | --- |
| TCTCGGAGGACACGACAGGTCAGAGCTCGACATC | 0.875 |
| CAAACTAGGTCACACAGGTCAAAGTCCGTGCGTA | 6.73 |
| CAGTCTAGGTCAGGGCCAGTATAGGAGGAACGTT | 0.403 |
| CAAACTAGGTCAAGAGGTCAAAATCCGCTTCCCG | 5.85 |
| CCTCGGAGGACAACAGGAGGTCTGAGCTGCCAGA | -0.681 |
| ACTCGGAGGACAAAGGTCAGCGCTACGCCAGTGA | 3.41 |
| CCAGACTGGTGAGAAGGTAACTCAGCCTCGATTA | -0.455 |
| CGTCCAAGGTCATAGGAGCTCAGTGAAGACAGAT | 4.11 |
| GGAACGAGGGCATTCGATTTGATAGCATGGCGAT | 1.73 |
| CGTCCAAGCTCAAGGTCAGTGAAAGAGACTCGAA | 1.18 |
| GCAGACAGGTGAAACTCAGGTAACTCAGGGTGGC | -0.101 |
| GCAGACAGGTGAAACGCAGGTAAATCAGGGTGGC | -0.374 |
| AGAACGAGGGCACGCAGAGTTGATAGCAGAGTAG | 2.02 |
| CCTACTGGGCCATCAGGTCATTGAGATCAACGTT | 3.41 |
| CCAGACAGGTGAAAGATAACTCAGTCTGGTACGC | 0.17 |
| AGTAGTTGGTCAGCTGAGGTCACACACAATTCGG | 4.43 |
| TAGCCTAGGTCATGCGGGCCATTATAGTGTCGGC | 4.09 |
| GCTCACGGGTCAAAGGTTATAGCATGAATAGAAT | 5.38 |
| ACCTCTAGGTAAAGATAGTTCAGTGAATGCAAAT | 0.302 |
| TGAATGAGGTTATAAGATTAGGGAACGTTGCAAA | 1.12 |

| Sequence | PBM binding z-score |
| --- | --- |
| TCGAGTAGGTTAGTGGGGGCATTCAGCCAACATA | 5.48 |
| GCTTACGGGTCAAAGGTTATACCATGAATAGAAT | 5.75 |
| CCTATTAGTTGACCATAAGGGCAATCGAAGCTCG | 0.713 |
| CCAGACAGGTGAGAAGGTAACTTAGCCTCGATTA | 0.0956 |
| TAGCCTAGGTCATTTAGGGGCCAGTATAGAAAGC | 3.03 |
| CTACCAAGGTGAACAAGGTCGTTGAATACTATTC | 5.99 |
| GCTGCTAGGTCAGGTTGGTCCGCTAACGGGTACG | 0.681 |
| CCTACTGGGCCATCAGGTCAATGATATCAACGTT | 1.4 |
| TTACCAAGGTGAGCTGATGTCGTTGATCCAACTC | -0.0183 |
| TAGCCTAGGTCATTCAGGGGCCAGTATTGAAAGC | 3.18 |
| TCTAGTTGGTAACGGAGGTCACACACGACGGGTA | 3.8 |
| CAAACTAGGTCAAAGAGGTCAAAGTCCGTGCGTA | 7.75 |
| TAGCCTAGGTCAGATCGGGCCAGTGTACGCTATA | 0.494 |
| TCTATTACTTGATTAGGGCAACCGAAACAGCGGA | 0.676 |
| CATACAGGGTCAGCTAGGCCAAAGTAGGGACGGC | 4.73 |
| CCTAGCAGGACAATCTGGGTCACTCAAGGCTTGA | 0.704 |
| ATCTCTAGGTAAAGATAGTTCAGTGATTGCAAAT | 1.07 |
| TCTATTAGTTGGAGGGCAACCGACGAGTCCGTTT | 1.27 |
| CCTAGTTGGTCAAGGACACACACGCTATAGGTAC | 0.744 |
| ATCGAAAGGTCGACAAGGTGAGTATACACCGTTT | 4.61 |

Reference: the supplement of paper PMC6555819
